The text below walks through data of PubChem BioAssay (EPA / NIEHS).

Inconclusive results are not listed. Activity calls are given as the source filed them. How the source made its calls: active means hit-call score of the fitted dose curve at least 0.9, where 1 is the maximum; inconclusive means response in the unintended direction; inactive means score below 0.9.

The target in assay [1] is rat Opioid Receptor, Non-selective Sodium (Na+) Binding, Oprm1 (gene 25601) (UniProt P33535). The assay is described as follows: NVS_GPCR_rOpiate_NonSelectiveNa: NovaScreen (NVS) G Protein-Coupled Receptor Assay for rat Opioid Receptor, Non-selective Sodium (Na+) Binding (AID 2283311). The procedure, abridged: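 Filtration radioligand binding on rat forebrain membrane preparations, read 1.5 h after dosing. Single-concentration 25 µM primary screen in duplicate, followed by singleton concentration series to 50 µM max for actives; DMSO baseline.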
Chain of rat Opioid Receptor, Non-selective Sodium (Na+) Binding, Oprm1 (gene 25601) (P33535 whole entry, looked up): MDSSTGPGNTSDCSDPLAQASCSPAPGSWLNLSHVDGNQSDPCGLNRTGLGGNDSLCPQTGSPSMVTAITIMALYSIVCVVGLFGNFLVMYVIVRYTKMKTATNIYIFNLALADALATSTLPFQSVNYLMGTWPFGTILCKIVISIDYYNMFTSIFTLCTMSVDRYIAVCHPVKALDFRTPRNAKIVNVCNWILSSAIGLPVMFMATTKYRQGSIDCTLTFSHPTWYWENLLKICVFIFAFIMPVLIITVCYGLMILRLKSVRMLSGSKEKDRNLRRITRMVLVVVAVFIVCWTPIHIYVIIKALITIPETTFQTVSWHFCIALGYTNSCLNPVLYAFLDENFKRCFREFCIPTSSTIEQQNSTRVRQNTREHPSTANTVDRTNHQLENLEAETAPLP

Assay [2] has as its target human Neonicotinoid receptor (NNR), CHRNA2 (gene 1135) (UniProt Q15822). The assay is described as follows: NVS_LGIC_hNNR_NBungSens: NovaScreen (NVS) Ligand-Gated Ion Channel Assay for human Neonicotinoid receptor (NNR) (AID 2283313). The procedure, abridged: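 Compounds first screened in duplicate at 25 uM, then actives re-tested in single-replicate dose series up to 50 uM. Binding measured as displacement of specific radioligand from neuroblastoma membrane receptors after 2 h, scintillation read on filters.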

The target of assay [3] is rat Neonicotinoid receptor (NNR), Chrna7 (gene 25302) (UniProt Q05941). The assay is described as follows: NVS_LGIC_rNNR_BungSens: NovaScreen (NVS) Ligand-Gated Ion Channel Assay for rat Neonicotinoid receptor (NNR) (AID 2283315). Put shortly:
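Rat cortical membrane preparation incubated 2.5 h with tritiated or iodinated radioligand and test chemical. Bound radioactivity was filtered and counted by scintillation, and displacement was analysed against DMSO.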

Assay [4] has as its target rat Opioid Receptor, Non-selective Binding, Oprm1 (gene 25601) (UniProt P33535). The assay is described as follows: NVS_GPCR_rOpiate_NonSelective: NovaScreen (NVS) G Protein-Coupled Receptor Assay for rat Opioid Receptor, Non-selective Binding (AID 2283318). The procedure, abridged: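 Filter-based radioligand displacement using rat forebrain membrane preparations, measured 1.5 h post-dosing. Single-concentration duplicate screen at 25 uM, follow-up in concentration series; activity taken as signal loss relative to DMSO.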

Assay [5] can be described thus: NVS_IC_rCaDHPRCh_L: NovaScreen (NVS) Ion Channel Assay for rat Calcium Channel, Type L, Dihydropyridine Site (CaDHPRCh_L) (AID 2283320). The procedure, abridged:
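Rat cortex membrane preparation; dihydropyridine-site radioligand displacement read 1 h post-dose by filtration and scintillation. Primary single-point screen 25 uM in duplicate, then concentration series to 50 uM maximum; DMSO as negative control.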

In assay [6] the target is Sodium channel protein type 1 subunit alpha (Rattus norvegicus) (UniProt P04774). The assay is described as follows: NVS_IC_rNaCh_site2: NovaScreen (NVS) Ion Channel Assay for rat Sodium Channel, Site 2 (NaCh) (AID 2283322).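 Further: hit means loss of radioligand binding signal relative to DMSO so AC50 marks displacement.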 The procedure, abridged: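 Initial duplicate single-point testing at 25 uM, followed by concentration-response runs for actives. Binding of radioligand to rat forebrain membranes quantified after 1 h via filter-based radiodetection.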

Assay [7] deals with rat Gamma-Aminobutyric Acid Type A Receptor, Non-Selective (GABAR-NonSelective), Gabra1 (gene 29705) (UniProt P62813). The assay is described as follows: NVS_LGIC_rGABAR_NonSelective: NovaScreen (NVS) Ligand-Gated Ion Channel Assay for rat Gamma-Aminobutyric Acid Type A Receptor, Non-Selective (GABAR-NonSelective) (AID 2283326). The procedure, abridged:
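Compounds were first screened in duplicate at 25 uM, with actives run as singleton concentration series (max 50 uM). Binding of a radioligand to rat whole-brain GABA-A preparation was measured by filtration and scintillation counting after 1 h, DMSO baseline.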

For assay [8], the target named is rat Glutamate Metabotropic Receptor 5 (MGluR5), Grm5 (gene 24418) (UniProt P31424). The assay is described as follows: NVS_GPCR_rmMGluR5: NovaScreen (NVS) G Protein-Coupled Receptor Assay for rat Glutamate Metabotropic Receptor 5 (MGluR5) (AID 2283307). Put shortly:
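Compounds first screened in duplicate at 25 uM, then in concentration series up to 50 uM if over threshold. Radioligand displacement on rat whole-brain membranes, filtration and scintillation counting after 1.5 h; binding loss relative to DMSO.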

The target in assay [9] is rat Neurokinin-1 Receptor (NK1), Tacr1 (gene 24807) (UniProt P14600). The assay is described as follows: NVS_GPCR_rNK1: NovaScreen (NVS) G Protein-Coupled Receptor Assay for rat Neurokinin-1 Receptor (NK1) (AID 2283309). The procedure, abridged: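 Competitive radioligand binding to NK1 in rat submaxillary membranes, 1 h incubation, filtration and scintillation read-out. Compounds first screened at 25 uM in duplicate, then concentration-response for actives; signal loss relative to DMSO.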
Chain of rat Neurokinin-1 Receptor (NK1), Tacr1 (gene 24807) (P14600 whole entry, looked up): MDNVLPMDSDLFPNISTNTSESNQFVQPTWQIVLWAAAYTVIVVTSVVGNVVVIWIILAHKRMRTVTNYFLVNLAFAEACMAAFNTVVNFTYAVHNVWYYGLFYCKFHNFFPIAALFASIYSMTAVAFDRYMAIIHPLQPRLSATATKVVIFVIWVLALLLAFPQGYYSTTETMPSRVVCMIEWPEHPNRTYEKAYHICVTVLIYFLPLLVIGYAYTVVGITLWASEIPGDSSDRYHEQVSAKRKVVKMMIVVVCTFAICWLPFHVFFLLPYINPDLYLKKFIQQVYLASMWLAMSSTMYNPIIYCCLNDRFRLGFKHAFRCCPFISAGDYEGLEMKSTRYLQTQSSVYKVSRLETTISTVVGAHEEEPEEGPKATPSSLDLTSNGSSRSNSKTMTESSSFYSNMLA

Assay [10] concerns the target rat Somatostatin Receptor (SST), Sstr1 (gene 25033) (UniProt P28646). The assay is described as follows: NVS_GPCR_rSST: NovaScreen (NVS) G Protein-Coupled Receptor Assay for rat Somatostatin Receptor (SST) (AID 2283314). The procedure, abridged:
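Single-concentration duplicate screen (25 uM), then concentration-response up to 50 uM for chemicals passing a threshold such as 30% inhibition. Membranes came from rat forebrain. Binding was measured 1 h post-dose by filter radiodetection and scintillation, relative to DMSO.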

A further assay relates to NCBI gene 24521. The assay is described as follows: NVS_IC_rKATPCh: NovaScreen (NVS) Ion Channel Assay for rat Potassium Channel, ATP-Sensitive (KATPCh) (AID 2283319). The procedure, abridged: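 Primary duplicate screen at 25 uM, then singleton concentration series to 50 uM maximum, in a rat cortex membrane radioligand displacement assay. Binding measured by filtration and scintillation 2 h post-dose; DMSO baseline.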

Assay [11] deals with bovine Gamma-Aminobutyric Acid Type A Receptor BDZ, alpha 1 site (GABARa1), GABRA1 (gene 780973) (UniProt P08219). The assay is described as follows: NVS_LGIC_bGABARa1: NovaScreen (NVS) Ligand-Gated Ion Channel Assay for bovine Gamma-Aminobutyric Acid Type A Receptor BDZ, alpha 1 site (GABARa1) (AID 2283321). The procedure, abridged:
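Bovine cortex membrane preparation, benzodiazepine site on GABA-A alpha1; specific radioligand displacement read after 0.75 h by filtration and scintillation. Screen at 25 uM, then singleton titrations up to 50 uM; DMSO baseline.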

Assay [12] deals with human Serotonin, 5-Hydroxytryptamine Receptor 3 (5HT3), HTR3A (gene 3359) (UniProt P46098). The assay is described as follows: NVS_LGIC_h5HT3: NovaScreen (NVS) Ligand-Gated Ion Channel Assay for human Serotonin, 5-Hydroxytryptamine Receptor 3 (5HT3) (AID 2283325). The procedure, abridged:
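Initially tested at 25 uM in duplicate, then up to 50 uM in concentration-response for actives, compounds competed with a radioligand for HEK293-derived human 5-HT3 receptor. Bound counts were measured by filtration and scintillation at 1 h; loss of signal versus DMSO.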

Assay [13] concerns the target rat Neurokinin-3 Receptor (NK3), Tacr3 (gene 24808) (UniProt P16177). The assay is described as follows: NVS_GPCR_rNK3: NovaScreen (NVS) G Protein-Coupled Receptor Assay for rat Neurokinin-3 Receptor (NK3) (AID 2283310). The procedure, abridged:
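Filter-based radioligand displacement on rat cortex membrane preparations, read by scintillation 2 h post-dose. Chemicals first tested in duplicate at 25 uM; actives followed up in concentration series with a 50 uM maximum.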

The target in assay [14] is Voltage-dependent N-type calcium channel subunit alpha-1B (Rattus norvegicus) (UniProt Q02294). The assay is described as follows: NVS_IC_rCaChN: NovaScreen (NVS) Ion Channel Assay for rat Calcium Channel, Type N (CaChN) (AID 2283317).
Assay [15] addresses bovine Gamma-Aminobutyric Acid Type A Receptor BDZ, alpha 5 site (GABARa5), GABRA5 (gene 523515) (UniProt Q08E50). The assay is described as follows: NVS_LGIC_bGABARa5: NovaScreen (NVS) Ligand-Gated Ion Channel Assay for bovine Gamma-Aminobutyric Acid Type A Receptor BDZ, alpha 5 site (GABARa5) (AID 2283323). Put shortly: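 Tested first in duplicate at a single 25 uM, with hits re-run in concentration series to a 50 uM maximum. Bovine hippocampal membranes; specific radioligand displacement measured by filter scintillation counting 1 hr post-dose.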

The target of assay [16] is rat Glutamate, AMPA Site (AMPA), Gria1 (gene 50592) (UniProt P19490). The assay is described as follows: NVS_LGIC_rAMPA: NovaScreen (NVS) Ligand-Gated Ion Channel Assay for rat Glutamate, AMPA Site (AMPA) (AID 2283324). The procedure, abridged:
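Screening at 25 uM in duplicate preceded concentration series reaching 50 uM for qualifying compounds. Radioligand displacement on rat forebrain membranes, 1 h, filter-based scintillation readout; reduced binding relative to DMSO.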

Assay [17] has as its target rat Thyrotropin Releasing Hormone Receptor (TRH), Trhr (gene 25570) (UniProt Q01717). The assay is described as follows: NVS_GPCR_rTRH: NovaScreen (NVS) G Protein-Coupled Receptor Assay for rat Thyrotropin Releasing Hormone Receptor (TRH) (AID 2283329).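 Further: hit means lower bound tracer signal versus DMSO baseline.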 The procedure, abridged: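 Competitive radioligand binding on rat forebrain membrane preparations, with filtration and scintillation readout after 4 h. Primary testing in duplicate at 25 uM; actives confirmed in concentration-response. DMSO defined baseline.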

Chain of rat Opioid Receptor, Non-selective Binding, Oprm1 (gene 25601) (P33535 whole entry, looked up): as the sequence (P33535 whole entry, looked up) above
Chain of bovine Gamma-Aminobutyric Acid Type A Receptor BDZ, alpha 1 site (GABARa1), GABRA1 (gene 780973) (P08219 whole entry, looked up): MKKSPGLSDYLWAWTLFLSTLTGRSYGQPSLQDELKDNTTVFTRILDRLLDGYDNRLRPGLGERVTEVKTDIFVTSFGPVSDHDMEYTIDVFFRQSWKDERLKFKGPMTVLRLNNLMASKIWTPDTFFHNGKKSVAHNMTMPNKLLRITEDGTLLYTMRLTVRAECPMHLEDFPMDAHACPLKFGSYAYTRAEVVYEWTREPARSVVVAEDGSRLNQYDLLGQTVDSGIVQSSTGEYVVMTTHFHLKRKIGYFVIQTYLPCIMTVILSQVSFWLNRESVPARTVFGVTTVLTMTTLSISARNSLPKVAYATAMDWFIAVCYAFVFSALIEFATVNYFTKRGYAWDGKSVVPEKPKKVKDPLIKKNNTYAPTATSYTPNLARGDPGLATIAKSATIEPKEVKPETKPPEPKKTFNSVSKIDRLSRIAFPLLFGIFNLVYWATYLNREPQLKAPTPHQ
Chain of rat Somatostatin Receptor (SST), Sstr1 (gene 25033) (P28646 whole entry, looked up): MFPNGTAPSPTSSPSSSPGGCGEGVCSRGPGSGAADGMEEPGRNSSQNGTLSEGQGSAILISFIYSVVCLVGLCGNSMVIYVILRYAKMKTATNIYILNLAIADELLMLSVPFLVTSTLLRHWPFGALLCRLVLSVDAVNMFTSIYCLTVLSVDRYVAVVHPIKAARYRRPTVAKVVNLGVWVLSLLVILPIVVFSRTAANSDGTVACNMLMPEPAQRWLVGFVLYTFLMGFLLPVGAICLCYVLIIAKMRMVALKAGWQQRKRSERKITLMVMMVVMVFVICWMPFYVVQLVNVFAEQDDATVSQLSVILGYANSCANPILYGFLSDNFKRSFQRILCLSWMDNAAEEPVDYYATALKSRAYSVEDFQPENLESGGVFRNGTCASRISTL
Chain of rat Gamma-Aminobutyric Acid Type A Receptor, Non-Selective (GABAR-NonSelective), Gabra1 (gene 29705) (P62813 whole entry, looked up): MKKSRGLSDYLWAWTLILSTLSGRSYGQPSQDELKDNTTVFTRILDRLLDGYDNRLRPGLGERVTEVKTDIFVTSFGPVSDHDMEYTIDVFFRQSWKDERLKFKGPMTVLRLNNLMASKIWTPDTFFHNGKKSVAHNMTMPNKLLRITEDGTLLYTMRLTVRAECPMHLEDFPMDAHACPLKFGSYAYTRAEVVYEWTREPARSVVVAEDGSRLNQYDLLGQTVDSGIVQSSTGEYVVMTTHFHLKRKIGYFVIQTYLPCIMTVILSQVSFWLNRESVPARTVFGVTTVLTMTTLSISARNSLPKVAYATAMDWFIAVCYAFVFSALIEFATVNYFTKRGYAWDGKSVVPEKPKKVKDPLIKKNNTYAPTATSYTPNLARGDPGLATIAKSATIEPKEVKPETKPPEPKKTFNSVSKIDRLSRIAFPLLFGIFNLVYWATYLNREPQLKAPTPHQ
Chain of human Neonicotinoid receptor (NNR), CHRNA2 (gene 1135) (Q15822 whole entry, looked up): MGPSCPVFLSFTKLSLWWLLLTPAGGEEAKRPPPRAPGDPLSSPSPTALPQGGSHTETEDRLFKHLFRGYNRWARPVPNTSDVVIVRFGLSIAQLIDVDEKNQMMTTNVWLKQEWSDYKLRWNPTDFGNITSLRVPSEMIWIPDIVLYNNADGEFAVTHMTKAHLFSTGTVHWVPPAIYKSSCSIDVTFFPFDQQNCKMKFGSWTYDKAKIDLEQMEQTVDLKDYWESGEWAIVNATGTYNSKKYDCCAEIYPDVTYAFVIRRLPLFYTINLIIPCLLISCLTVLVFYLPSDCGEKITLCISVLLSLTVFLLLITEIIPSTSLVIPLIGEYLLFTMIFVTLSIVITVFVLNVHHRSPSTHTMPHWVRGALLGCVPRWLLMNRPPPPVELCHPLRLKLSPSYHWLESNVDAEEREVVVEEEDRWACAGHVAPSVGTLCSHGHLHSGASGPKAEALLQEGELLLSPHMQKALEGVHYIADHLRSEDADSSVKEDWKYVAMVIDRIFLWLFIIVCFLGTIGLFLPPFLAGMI
Chain of rat Thyrotropin Releasing Hormone Receptor (TRH), Trhr (gene 25570) (Q01717 whole entry, looked up): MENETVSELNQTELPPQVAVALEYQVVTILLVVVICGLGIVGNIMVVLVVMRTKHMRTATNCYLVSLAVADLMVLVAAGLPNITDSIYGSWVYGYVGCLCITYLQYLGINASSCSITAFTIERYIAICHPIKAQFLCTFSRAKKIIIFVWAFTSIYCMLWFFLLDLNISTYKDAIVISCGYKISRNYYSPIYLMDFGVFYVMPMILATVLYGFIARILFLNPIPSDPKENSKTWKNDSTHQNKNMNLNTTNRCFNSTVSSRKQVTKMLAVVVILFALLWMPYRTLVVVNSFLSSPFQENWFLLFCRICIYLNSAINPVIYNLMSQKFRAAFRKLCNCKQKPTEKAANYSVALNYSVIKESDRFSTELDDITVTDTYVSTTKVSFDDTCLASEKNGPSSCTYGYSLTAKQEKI
Chain of rat Glutamate Metabotropic Receptor 5 (MGluR5), Grm5 (gene 24418) (P31424 whole entry, looked up): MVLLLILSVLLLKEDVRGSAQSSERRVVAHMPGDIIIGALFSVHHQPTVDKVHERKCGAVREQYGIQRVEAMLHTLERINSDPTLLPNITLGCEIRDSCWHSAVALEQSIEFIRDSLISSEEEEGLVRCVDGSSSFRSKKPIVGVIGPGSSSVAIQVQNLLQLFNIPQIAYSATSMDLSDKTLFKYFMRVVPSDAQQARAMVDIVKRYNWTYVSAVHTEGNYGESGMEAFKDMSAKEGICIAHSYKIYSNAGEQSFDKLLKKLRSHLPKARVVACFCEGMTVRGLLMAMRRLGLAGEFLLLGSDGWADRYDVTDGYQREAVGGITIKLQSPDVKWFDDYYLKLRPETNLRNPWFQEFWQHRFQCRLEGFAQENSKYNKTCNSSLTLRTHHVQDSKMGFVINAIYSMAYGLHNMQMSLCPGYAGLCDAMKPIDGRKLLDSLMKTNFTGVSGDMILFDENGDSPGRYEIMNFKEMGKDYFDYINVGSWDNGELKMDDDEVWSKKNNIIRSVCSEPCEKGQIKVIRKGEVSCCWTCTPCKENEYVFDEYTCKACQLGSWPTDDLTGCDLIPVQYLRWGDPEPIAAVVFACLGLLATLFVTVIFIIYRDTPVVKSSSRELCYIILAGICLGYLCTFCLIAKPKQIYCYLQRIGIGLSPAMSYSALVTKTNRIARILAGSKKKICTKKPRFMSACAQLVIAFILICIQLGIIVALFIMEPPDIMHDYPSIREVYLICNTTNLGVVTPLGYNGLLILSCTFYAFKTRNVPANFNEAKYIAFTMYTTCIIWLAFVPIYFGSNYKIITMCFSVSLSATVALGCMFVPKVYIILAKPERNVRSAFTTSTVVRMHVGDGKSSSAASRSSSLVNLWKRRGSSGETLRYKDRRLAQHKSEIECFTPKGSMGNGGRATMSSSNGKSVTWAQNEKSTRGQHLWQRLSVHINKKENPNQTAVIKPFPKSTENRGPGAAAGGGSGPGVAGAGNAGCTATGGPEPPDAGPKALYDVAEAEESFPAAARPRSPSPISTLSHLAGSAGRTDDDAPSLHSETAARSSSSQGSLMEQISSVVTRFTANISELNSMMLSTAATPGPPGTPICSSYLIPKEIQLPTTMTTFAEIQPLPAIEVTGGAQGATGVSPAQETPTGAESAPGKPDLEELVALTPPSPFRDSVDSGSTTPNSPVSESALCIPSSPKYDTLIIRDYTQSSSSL

The AC50 is the concentration giving half of the maximal activity seen. Take `CCOC(=O)[C@]1(c2ccccc2)Oc2ccccc2[C@@H]1N`: the concentration at half-maximal activity (AC50) in assay [1] was 21.3 µM (active); in assay [3] it was 25 µM (active); in assay [4], 7.52 µM (active); in [5], 6.77 µM (active); in assay [6], 2.3 µM (active); in [7], 1.08 µM (active). Also, the call in [2] was inactive.

As to `CCN(CC)CCO`, the compound was called inactive in assay [8].

As to `CC(C)(C)C(O)(CCc1ccc(Cl)cc1)Cn1cncn1` (stereo unspecified), the figures for the AC50 in assay [9] and in assay [6] were 12.9 µM (active) and 25 µM (active), respectively.

With `O=C(O)C1C2CCC(O2)C1C(=O)O` (stereo unspecified), the AC50 is 3.96 µM (active) in assay [10] and 2.14 µM (active) in assay [7].

`CCCCC(CC)COC(=O)c1ccc(C(=O)OCC(CC)CCCC)c(C(=O)OCC(CC)CCCC)c1` (stereo unspecified): the compound was classed as inactive in [4].

In the case of `O=C(Oc1ccc(Br)cc1)N1CCN2CCC1CC2`, the AC50 was 8.47 µM (active) in assay [2], 8.18 µM (active) in assay [6] and 12.5 µM (active) in assay [12]. Besides, the compound was called inactive (in the assay on NCBI gene 24521; in assay [11]).

On to `[Cl-].[Cl-].[Hg+2]`, for which the AC50 in assay [9] was 14.2 µM (active); in assay [13], 12.9 µM (active); in assay [1], 16.7 µM (active); in assay [4], 13.6 µM (active); in the assay with NCBI gene 24521, 27.6 µM (active); in assay [5] it was 16.8 µM (active).

Regarding `CC(C)(C)OOC(=O)c1ccccc1`, the compound was called inactive in [9].

With `O=[N+]([O-])C(Br)(CO)CO`, the AC50 was 11 µM (active) in assay [1] and 16 µM (active) in assay [4].

Take `Clc1ccc(C(c2ccc(Cl)cc2)C(Cl)(Cl)Cl)cc1`: the call in assay [9] was inactive.

Consider `CS(=O)(=O)NC(=O)c1cc(Oc2ccc(C(F)(F)F)cc2Cl)ccc1[N+](=O)[O-]`, for which the AC50 in [10] was 1.38 µM (active). Further, the result in assay [14] was inactive.

For the compound `COP(=S)(OC)SCN1C(=O)c2ccccc2C1=O`, in [4], the concentration at half-maximal activity (AC50) was 31.8 µM (active).

As to `Cc1ccc(N)c(N)c1`, the call in [11] was inactive.

Turning to `CC(C)(O)c1cnn2c(-c3ccc(F)c(-c4c(F)cccc4C#N)c3)cnc2n1`, the outcome in [11] was inactive. For the same compound, in assay [15], the AC50 was 0.00229 µM (active).

In the case of `c1ccc(NNc2ccccc2)cc1`, in [16], the outcome was inactive.

Regarding `OCCCBr`, in [17], the result was inactive.
